Screening results as filed in PubChem.
The list is not random: actives were taken first. Their share in the collection is about 3.1%.
Beta apoptosis: blocks beta cell apoptosis | INS-1E cytokine-induced death, ATP luminescence, 48 h; percent of positive-control rescue, neutral wells zero | protection from apoptosis, % (no concentration beside the values) | 300,000 tested, 0.8% active | AID 435005;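 active = Every replicate reaches about 75%, or at least half do and their mean reaches it too, limit read from the data; inconclusive = At least half of replicates reach the limit but their mean does not; inactive = Under half of replicates reach the limit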;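 also: 0% = cytokine-treated negative control wells and 100% = positive control rescue; higher means more ATP so stronger rescue from cytokine killing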
SKKanGAS inh: SKKanGAS growth inhibition | S. pyogenes SKKanGAS, kanamycin growth, BacTiter-Glo, 6 h | inhibition, % at 7.5 µM | 300,000 tested, 1.3% active | AID 1662;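 active = mean replicate score, as percent of positive control median, at least 50; inconclusive = mean below 50 but one replicate at or above 50; inactive = mean and every replicate below 50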;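 also: strain carries kanamycin resistance gene driven by streptokinase promoter and grows in 40 µg/ml kanamycin; loss of luminescence reflects streptokinase promoter inhibition or plain growth inhibition; 0% = median of DMSO wells and 100% = positive control at its reference dose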
PP1 inh: blocks human PP1-alpha phosphatase, a PP5 counter-screen. P62136. purified PP1alpha, OMFP fluorescence. inhibition, % at 6.7 µM. 320,000 tested, 0.9% active;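 active = inhibition above the mean inhibition of all tested compounds plus 3 SD, computed separately for each screening campaign, cut at about 15% in these data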
PP5 inh: inhibitors of human protein phosphatase 5 (PP5) | P53041 | purified PP5c, OMFP substrate fluorescence | inhibition, % at 6.7 µM | 320,000 tested, 0.18% active;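 active = inhibition above the campaign's mean inhibition across all tested compounds plus 3 SD, cut at about 9.5% in these data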;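 also: 0% = DMSO only and 100% = 100 µM cantharidin control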
Target sequence (P53041 whole entry, looked up): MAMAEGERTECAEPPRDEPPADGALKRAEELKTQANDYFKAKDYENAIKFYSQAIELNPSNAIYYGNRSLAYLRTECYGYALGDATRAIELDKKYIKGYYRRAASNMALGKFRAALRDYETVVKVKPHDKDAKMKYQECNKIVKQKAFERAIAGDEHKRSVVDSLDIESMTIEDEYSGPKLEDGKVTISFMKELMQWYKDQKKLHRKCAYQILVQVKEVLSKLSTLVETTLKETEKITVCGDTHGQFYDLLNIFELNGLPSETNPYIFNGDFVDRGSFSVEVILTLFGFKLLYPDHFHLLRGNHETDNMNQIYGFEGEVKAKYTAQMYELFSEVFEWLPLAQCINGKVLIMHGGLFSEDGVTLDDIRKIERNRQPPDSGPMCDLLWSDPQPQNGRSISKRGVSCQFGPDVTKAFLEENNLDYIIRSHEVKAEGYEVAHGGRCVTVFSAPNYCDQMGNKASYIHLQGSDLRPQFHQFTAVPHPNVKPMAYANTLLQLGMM
CSC inhib: blocks cancer stem cells; cancer stem cell-like cells viability, luminescence; inhibition, % at 7.5 µM; 300,000 tested, 1.1% active; AID 2717; in the data active = inhibition above about 75%; inconclusive = no clear call, values can overlap the other calls; tested in HMLE shEcad cells
* marks the source's active call; other numbers are inactive results; ? = inconclusive; · = no result given.

SMILES | Beta apoptosis | SKKanGAS inh | PP1 inh | PP5 inh | CSC inhib
COC(=O)[C@@H](Cc1ccccc1)N(Cc1ccccc1)S(=O)(=O)N(Cc1ccccc1)[C@H](Cc1ccccc1)C(=O)OC | 119* | · | · | · | 26
Cc1ccc(-c2nn(CCC(=O)O)cc2/C=C\C(=O)c2ccc(Br)cc2)cc1 | -13 | 73* | 9 | 0 | 61
CN1C(=O)/C(=C/c2ccccc2Cl)Sc2ccc(C(=O)NCc3cccnc3)cc21 | -1 | 71* | 3 | 3 | -6
Cc1ccc(N/N=C/c2ccncc2)cc1 | -1 | 0 | 2 | -1 | 79*
Cc1sc2ncnc(N3CCC(C(=O)NCC(=O)Nc4ccc(F)c(F)c4)CC3)c2c1C | -5 | 53* | -1 | 2 | -3
CN1CCN(c2ccc(CNS(=O)(=O)Cc3cccc(C(F)(F)F)c3)cc2)CC1 | 86* | -9 | -4 | 0 | 44
O=C(O)c1ccc(CSc2nc(-c3ccccc3)cc(C(F)(F)F)n2)cc1 | -9 | 31 | 5 | 1 | 1
COc1ccccc1-n1cc([C@@H]2C[C@H]3CN(c4ccccc4)C(=O)[C@]34CCCN24)cn1 | 55 | 12 | 6 | 0 | 15
CC(C)C(C(=O)NC1CCCC1)N(CC1CCCO1)C(=O)CNS(=O)(=O)c1ccc(F)cc1 (stereo not given) | 2 | 1 | 2 | 4 | -4
COc1cccc(/C=N/NC(=O)c2c(C)nc3ccc(Cl)cn23)c1O | 123* | 103* | 6 | 4 | 71
CC1CCCN(S(=O)(=O)c2ccc(C(=O)Nc3nnc(-c4ccccc4Cl)o3)cc2)C1 (stereo not given) | 16 | 97* | -1 | 1 | 22
N#C/C(=C(/O)c1cc2ccccc2o1)c1nc2ccccc2s1 | 10 | 61* | 6 | -2 | 108*
Cc1ccc2c(c1)C(=O)C(=O)N2CC(=O)OC(C)C | -9 | -2 | 0 | -1 | 1
CC1=CC(C)[C@H](/C=N/n2c(=O)[nH]c3c([nH]c4ccc(C)cc43)c2=O)C(C)C1 (stereo not given in full) | 25 | 1 | 0 | -3 | 87*
COc1ccc(NC2CCCN(C(=O)c3ccc(C(C)=O)s3)C2)cc1 (stereo not given) | -5 | 1 | -1 | 0 | 8
COc1ccc(/C=C2\SC(=O)N(CC(=O)NC3CCS(=O)(=O)C3)C2=O)cc1 (stereo not given) | 0 | -3 | -4 | -1 | -11
COc1cccc(N/N=C/c2cccc(Br)c2O)c1 | 19 | 63* | -2 | -1 | 44
CCOc1ccc(C(NC(=O)CC)c2c(O)ccc3ccccc23)cc1 (stereo not given) | -5 | 3 | -2 | 1 | 47
O=C(CCNC(=O)c1ccco1)Nc1nc(-c2ccccc2)cs1 | -6 | · | · | · | 0
CC(C)c1nc(NCc2ccccc2)c(C#N)c2c1CCCC2 | -6 | 79* | -4 | -2 | 7
CCN(CC)C(=O)C1CCCN(C(=O)Nc2ccc(NC(=O)N3CCCC(C(=O)N(CC)CC)C3)cc2)C1 (stereo not given) | -10 | -13 | -3 | 2 | -7
CCCCCCSc1cc(-c2nc3cnccn3c2NCCCC)ccc1OC | -6 | · | · | · | 105*
O=C(N/N=C/c1ccncc1)c1ccc(NC(=O)c2ccc(Cl)cc2)cc1 | -3 | -1 | 30* | 1 | 2
Cc1cccc(C(=O)OCC(=O)NCCNC(=O)COC(=O)c2cccc(C)c2C)c1C | -2 | 1 | 3 | 2 | -2
CCSc1ccccc1C(=O)N1CCC2(CC1)CC(=O)c1ccccc1O2 | · | -13 | -7 | 4 | -8
SMILES | Beta apoptosis | SKKanGAS inh | PP1 inh | PP5 inh | CSC inhib
Cn1cc(CNC(=O)c2cc(COc3ccc4c(c3)CCCC4)on2)cn1 | 4 | -5 | 10 | 4 | -3
Cc1ccccc1Nc1nc(N)nc(COC(=O)CCNS(=O)(=O)c2ccccc2)n1 | -1 | -7 | 8 | 2 | 10
O=C(CN(c1cccc(C(F)(F)F)c1)S(=O)(=O)c1ccc(Cl)c([N+](=O)[O-])c1)NCc1ccccc1 | -8 | 3 | 3 | 2 | 85*
O=C(N/N=C/c1ccc([N+](=O)[O-])o1)c1cc2ccccc2o1 | 100* | 1 | -3 | 0 | 8
COC(=O)c1ccc2c(c1)C(C)(C)C(/C=C/c1ccc(OC)c(OC)c1OC)=[N+]2C | 107* | -3 | 8 | 1 | -3
COc1ccc2c(c1)CCC/C2=N\NC(=O)c1ccoc1C | -4 | 4 | 8 | 3 | -6
O=C(NC(=S)NNC(=O)[C@H]1C[C@@H]1c1ccccc1)c1ccc(F)cc1 | · | 82* | -6 | -1 | 23
Cc1cccc(C)c1NS(=O)(=O)c1ccc(NC(=O)c2ccc(Cl)c([N+](=O)[O-])c2)cc1 | 0 | 11 | 1 | 5 | 103*
Cc1nc2ccccc2c2oc(C(=O)Nc3ccc(C(C)C)cc3)cc12 | 79* | 39 | -3 | 2 | ·
CCc1ccc(C2=NNC(=Nc3cccc(S(=O)(=O)N(C)C)c3)SC2)cc1 | 120* | 18 | 9 | 2 | 10
O=C(N/N=C/c1ccccc1O)c1cccc2ccccc12 | · | 106* | · | · | ·
CCSc1cc(N2CCCC2)nc(-c2ccccc2)n1 | 4 | ? | -3 | 0 | 30
O=c1cc(NCCc2ccccc2)c2ccccc2o1 | 22 | 2 | -7 | 0 | -11
C[C@H]1COc2c(N3CCN(C)CC3)c(F)cc3c(=O)c(C(=O)O)cn1c23 | 1 | 107* | 0 | 3 | -5
COCC(C)N1CC(O)=C(c2nc(-c3ccc(Cl)cc3)cs2)C1=N (stereo not given) | 9 | 2 | -5 | 0 | -6
Cc1ccc2ccc3cccnc3c2n1 | 86* | 43 | 1 | 0 | -10
O=c1[nH]c(O)c(/C=C2\C=Nc3ccc(Br)cc32)[nH]1 | -5 | -6 | -1 | 1 | -5
C(=C\c1nc(N2CCCCCC2)c2ccccc2n1)/c1ccccc1 | 109* | 42 | 11 | 4 | 79*
N#Cc1nc(Nc2cccc(Cl)c2)c2ncn(C3CCCC3)c2n1 | 1 | · | 10 | 2 | 7
Cc1nn2c(COc3ccc(NC(=O)c4ccccc4Cl)cc3)nnc2c2ccccc12 | -5 | 87* | 5 | 2 | 90*
Oc1ccc(N=Nc2ccc(Br)cc2)c(O)c1 | 24 | 5 | 0 | 1 | 92*
O=C(O)c1ccccc1NSc1ccccc1[N+](=O)[O-] | 3 | 9 | -3 | 2 | 9
CCc1c(C)nc2cc(-c3ccc(OC)c(OC)c3)nn2c1N1CCCC1 | 10 | -7 | 2 | 4 | 61
Cc1ccc(SCC(=O)OCC(=O)NC(C)c2ccc(Br)cc2)cc1 (stereo not given) | -4 | -3 | 3 | 3 | -3
Cc1cc2ncc(-c3cccs3)nc2cc1C | 22 | 15 | · | · | 23
COc1ccc2[nH]c3c(=S)nc[nH]c3c2c1 | -1 | 0 | -3 | -1 | -4
Nc1ccc(-c2ccc(N)cc2C(F)(F)F)c(C(F)(F)F)c1 | -5 | 60* | 0 | 4 | 4
Cc1sc2ncnc(NCc3ccco3)c2c1C | 13 | -12 | -3 | 0 | -5
Cc1nn2c(CN(C(=O)COc3ccccc3)c3ccccc3)nnc2c2ccccc12 | 4 | 4 | 2 | -1 | 6
